Consider 30 sequences from PubChem BioAssay AID1508600 (Functional Genomics Laboratory (NCATS/FGL), 2020).

The whole screen tested about 53,000 sequences, of which about 3,700 (7%) were called active. This excerpt belongs to a sample that is enriched for actives. Unmarked numbers belong to inactive results.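 Rule for the calls: active = gene knockdowns whose robust z-score for IL-1 alpha signal is at least 2 or at most -2, so actives lie on both sides; inactive = the rest.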

The test is described as follows: Components of the Cytosolic LPS Sensing Pathway: Gene Identification via Genome-wide siRNA Screen.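 Note: robust z of the log signal after scaling to non-targeting control siRNA wells of the plate.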 Particulars: RAW264.7 macrophages, IL-1a HTRF, actives lie on both sides, screened at 100 nM (by protocol), cells primed 5 h with Pam3CSK4 first. A digest of the protocol: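 RAW264.7; siRNA 100 nM final, RNAiMAX, 48h 37 degrees C; Pam3CSK4 5 h; LipidA + TransIT-TKO 24 h; IL-1a HTRF; CellTiter-Glo viability; robust z vs negative-control median.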
Regarding GGAACACAUUGGGUAUGCCTT against Sac3d1, the z-score was -0.575. Then “GCCUUAAGUGUUCAUGUAATT against Vhl”, with -0.872; and GGCUUCUAUUGCCAUAAUGTT against Olfr380, with 0.568; and GGACACUUAAAGAUCCUGCTT against Armc7, with -0.545.

Consider GGGAUAGCAAGACUUUCACTT against C5ar1, for which the z-score was 0.194. Then CCAACACUGAGCUCAGAAGTT against Igfbp2, with -1.34; and GGACAAUGCAGUGCUGAAATT against Car2, with 3.37 (active); and GCUCGGUAGGUAUUUUCUGTT against Tmem164, with -0.13. GGCCAUCUUUGACAGUGCUTT against Dnah1: the z-score is 1.11.

For the sequence GCUUUUGACGAGCAAGCAGTT against Eme1, the z-score is 1.47.

For the sequence GCACAAGACUAACAAUACGTT against Sptbn2, the z-score is -1.26.

On to GGCUCAAGUAUGAGUCUCATT against Calhm2, for which the z-score is 0.73. In the case of GGAACUAUAUACGAUGAUGTT against Usp8, the z-score is -0.316. Regarding GCUGCUGAUAACAUCCGACTT against Golga5, the z-score was 0.554. In the case of GGUGUGCAUCAAGCGACUGTT against Cacng6, the z-score is 2.1 (active). On to CCAACAACGGCAUUCACUATT against Ebf3, for which the z-score is -0.676. With AGGAAAGAAAAUAUGCUGATT against Cox17, the z-score is 1.12.

In the case of GGCAGAUCUAUUUAUGGUATT against Ccer1, the z-score was 0.229. For GGAUGAUAAAGACAAAGUATT against Ppm1g, the z-score is -0.921. For the sequence GGAAUAUGACUUCAAGAUGTT against Lmnb2, the z-score is 4.28 (active). As for GCAUGUCUCAACUAAGGACTT against Upk3b, the z-score is 1.03. Regarding GCGAUAAGCAGAAUGGCAGTT against 8030462N17Rik, the z-score is -0.9. For GGAGGAGCGUACUAUUUAATT against Slc12a2, the z-score is 3.34 (active). Turning to GGAAGAUGUCCAAACCCGCTT against Tspan4, the z-score was 0.671. GCAGCUUUAGGUCCAUUCGTT against Pkd2l2: the z-score is -0.696. Take GGGAUAAAAACCAUGGUUUTT against Pramel27: the z-score was 0.113.

Regarding GCGAAUGUAGUGUAUUAUGTT against Prkd1, the z-score is 0.259. Take GGCUUAAGUGUGCAGCUACTT against B3gnt4: the z-score was -0.479.

Take GCCCGUCGGAUAUAAGAUUTT against Cd247: the z-score was -0.351. Under GGAAGGUGAUGAAUCAGCCTT against Wwtr1 stands -2.74 (active).
